Cathepsin G inh = inhibitors of human cathepsin G; inhibition, % at 5 µM (by protocol); actives 0.2% (n = 62,000); purified enzyme, AMC-tetrapeptide fluorescence, pooled mixtures; P08311;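 active = inhibition above 20% in each of the two mixture wells holding the compound; inactive = inhibition of 20% or less in either well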;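 note: 0% = enzyme control without mixture and 100% = blank lacking enzyme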
Target sequence (P08311 21-244 limits assumed): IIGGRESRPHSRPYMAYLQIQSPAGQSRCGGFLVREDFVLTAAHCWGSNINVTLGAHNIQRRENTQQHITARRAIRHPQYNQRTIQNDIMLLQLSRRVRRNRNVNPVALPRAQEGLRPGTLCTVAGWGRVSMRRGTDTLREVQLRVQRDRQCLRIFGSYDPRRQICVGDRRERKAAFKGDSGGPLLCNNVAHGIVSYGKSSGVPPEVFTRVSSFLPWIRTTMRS
BAP1 inh = inhibitors of human BAP1 deubiquitinase | Q92560 | calls only at 20 µM | recombinant BAP1, Ub-AMC hydrolysis fluorescence kinetic; hits give low values | AID 436 | actives 0.48% (n = 72,000);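 active = activity remaining at or below 50% of control, provided the compound also passes the data quality filters; inactive = the rest, including low values that fail the filters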;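 note: 100% = DMSO wells rate and 0% = substrate alone blank rate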
HePTP inh = blocks human HePTP tyrosine phosphatase | recombinant HePTP phosphatase activity, OD absorbance | P35236 | actives 0.64% (n = 110,000) | inhibition, % at 20 µM | AID 521; in the data active = inhibition above about 50%; inconclusive = no clear call, values can overlap the other calls;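 note: plate controls were vehicle for no effect and reference inhibitor for full effect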
Target sequence (P35236 whole entry, looked up): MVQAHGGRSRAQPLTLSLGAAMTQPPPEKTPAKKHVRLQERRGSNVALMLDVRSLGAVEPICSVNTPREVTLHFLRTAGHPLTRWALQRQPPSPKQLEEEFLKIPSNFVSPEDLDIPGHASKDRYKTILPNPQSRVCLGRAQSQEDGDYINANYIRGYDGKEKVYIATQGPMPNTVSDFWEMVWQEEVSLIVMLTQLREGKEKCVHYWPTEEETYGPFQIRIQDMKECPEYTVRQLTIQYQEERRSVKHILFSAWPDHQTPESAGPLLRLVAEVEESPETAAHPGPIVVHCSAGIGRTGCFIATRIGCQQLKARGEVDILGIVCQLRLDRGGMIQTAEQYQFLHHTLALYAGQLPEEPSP
FXIIa mix inh = inhibitors of human coagulation factor XIIa, pooled mixtures. P00748. purified FXIIa, fluorogenic substrate. inhibition, % at 5 µM. actives 0.2% (n = 62,000);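 note: 0% = enzyme without compound and 100% = no enzyme blank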
C1s block = blocks human complement C1s protease activity | P09871 | purified C1s, fluorogenic AMC substrate, pooled mixtures | mean inhibition % of two 10-compound mixtures (hits give high values), % at 5 µM (by protocol) | actives 0.16% (n = 62,000) | AID 538;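 active = inhibition above 20% in each of the two 10-compound mixture wells holding the compound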;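 note: 0% = enzyme wells lacking compound mixture and 100% = no-enzyme blank wells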
FXIa inh mix = factor XIa (human) inhibition, mixture screen; P03951; purified FXIa, fluorogenic substrate, pooled mixtures; inhibition, % at 5 µM; actives 0.19% (n = 62,000);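 note: each value is inhibition by a whole ten-compound pool holding the compound; 0% = enzyme with no mixture and 100% = wells lacking enzyme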
BAP1 inh confirm = BAP1 (human) enzyme inhibition, confirmed; shares compounds with BAP1 inh; purified BAP1, Ub-ethyl ester hydrolysis, HPLC; hits give low values; % of control activity, % at 20 µM; actives 8% (n = 310); AID 753;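 active = percent of control activity at or below 60%; inconclusive = HPLC trace unusable from injection failure or solvent front hiding peaks; inactive = the rest, plus ubiquitin peak ratio over a set limit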
* = called active by the depositor; i = inactive; ? = inconclusive; . = no result given; + = active, no number. The list is not random: actives were taken first. Their share in the collection is about 1.1%. Cut-off read from the data, not from the text of the source, unless noted: active = inhibition above about 20% (passing the limit was not always enough); inactive = the rest.

SMILES	Cathepsin G inh	BAP1 inh	HePTP inh	FXIIa mix inh	C1s block	FXIa inh mix	BAP1 inh confirm
CCOC(=O)CSc1nc2cc(OC)ccc2cc1C#N	-8	+	-4	10	-16	3	118
COc1ccc(S(=O)(=O)Nc2ccccc2C(=O)NCc2ccco2)cc1	0	+	-1	0	-6	7	103
FC(F)(F)c1cccc(-c2nnc3ccc(C(F)(F)F)cn23)c1	-23	i	-5	4	-62	-11	.
CCOC(=O)c1c(NC(=S)NC(=O)c2ccccc2)sc2c1CCC(C)C2 (stereo not drawn)	.	.	-5	.	.	.	.
O=c1[nH]c(N/N=C/c2cccs2)nnc1-c1ccccc1	.	.	12	.	.	.	.
O=C(C1CCN(c2nnc(-n3cccc3)s2)CC1)N1CCN(c2cccc(C(F)(F)F)c2)CC1	9	+	10	8	16	4	101
Cc1cc(NS(=O)(=O)c2ccc(NC(=O)c3cnc4scc(C)n4c3=O)cc2)nc(C)n1	11	+	3	13	18	10	92
NS(=O)(=O)c1ccc(CNC(=O)NC23CC4CC(CC(C4)C2)C3)cc1	0	+	2	-4	3	-2	128
Oc1ccc(Br)cc1/C=N/n1cnc2ccccc21	0	+	5	-14	-1	4	130
O=S(=O)(c1ccc(-c2nnc(SCc3nnc(-c4ccccc4)o3)o2)cc1)N1CCCC1	-3	+	-3	11	-1	4	109
C=CCc1cccc2cc(C(=O)Nc3cccc4c3C(=O)c3ccccc3C4=O)c(=O)oc12	.	.	-21	.	.	.	.
O=C(C[n+]1ccccc1)Nc1ccccc1C(=O)O	.	i	.	.	.	.	.
CCN(CC)CCCN1C(=O)C(=O)/C(=C(/O)c2ccc3c(c2)OCCO3)C1c1ccc(C)o1 (stereo not drawn)	5	+	14	2	-30	-4	.
O=C(Nc1cccc(Br)c1)Nc1ccc2nccnc2c1	.	.	7	.	.	.	.
C=CCN1C(=O)/C(=C\c2ccc(OCc3ccccc3F)c(OC)c2)C(=O)NC1=S	.	.	-2	.	.	.	.
O=c1cc(-c2ccccc2)nc2nc(COc3ccccc3)[nH]n12	-15	i	0	-7	-21	-2	.
O=C(CN(c1ccc(F)cc1)S(=O)(=O)c1ccccc1)Nc1cc(Cl)cc(Cl)c1	.	.	6	.	.	.	.
O=C(Oc1ccc(-n2cnnn2)cc1)c1ccco1	11	i	5	3	31*	7	.
O=C(CSc1nnc(-c2ccc(F)cc2)o1)Nc1ccc(S(=O)(=O)N2CCCCCC2)cc1	11	+	5	16	15	4	152
COC1=CC(CC(=O)c2ccc(OC)c(OC)c2)C(C(=O)c2ccccc2Cl)C=C1OC (stereo not drawn)	.	.	5	.	.	.	.
O=C(C1CCN(c2nnc(-n3cccc3)s2)CC1)N1CCOCC1	12	i	35	-47	15	1	.
Cn1c(=O)n(C)c2cc(C(=O)O)ccc21	9	i	5	7	-8	6	.
O=C(NCc1ccccc1)c1c[nH]c2ccc(S(=O)(=O)Nc3ccc4c(c3)OCCO4)cc2c1=O	-15	+	-14	2	-26	1	?
O=C(Oc1ccc(N2C(=O)CCC2=O)cc1)c1ccco1	1	i	-1	4	1	-1	.
CCOc1cc(S(=O)(=O)N2CC=C(c3ccc(F)cc3)CC2)c(OCC)cc1-n1cnnn1	14	i	3	-17	15	11	.
SMILES	Cathepsin G inh	BAP1 inh	HePTP inh	FXIIa mix inh	C1s block	FXIa inh mix	BAP1 inh confirm
COc1cc(NC(=O)c2ccc3c(c2)C(=O)N(C2CCCCC2)C3=O)c(C(=O)O)cc1OC	.	.	103*	.	.	.	.
CC(=O)Nc1ccc(NS(=O)(=O)c2ccc(NC(C)=O)cc2)cc1	.	.	7	.	.	.	.
CCOC(=O)N1CCN(C(=O)c2ccc3c(=O)n(Cc4ccccc4)c(=S)[nH]c3c2)CC1	-2	i	-14	-4	-5	57*	.
CC(=O)Nc1ccc(S(=O)(=O)/N=C2/NC(=O)CS2)cc1	.	.	-4	.	.	.	.
N#Cc1cc(-c2ccccc2)nn1-c1ccccc1	-1	+	0	-12	-17	-8	89
C(=N\Nc1nn[nH]n1)/c1ccc(N2CCOCC2)cc1	.	.	-10	.	.	.	.
CCOC(=O)c1c(NC(=O)CSc2nnc(CNc3ccc(F)cc3)o2)sc(C(C)=O)c1C	5	+	6	1	-17	-6	68
CCOc1cc(S(=O)(=O)N2CCC(Cc3ccccc3)CC2)c(OCC)cc1-n1cnnn1	-2	+	-4	4	-4	2	89
CCOC(=O)c1c(C)oc2c1cc(O)c1ccccc12	9	+	-5	-17	13	9	79
O=[N+]([O-])c1ccc(COc2ccccc2/C=N/Nc2nc3ccccc3s2)cc1	.	.	3	.	.	.	.
O=C1NC(=Nc2cccc(O)c2)S/C1=C\c1ccc(F)cc1	.	.	7	.	.	.	.
CSc1nnc2c3cc(C)ccc3n(Cc3ccccc3)c2n1	2	+	5	0	4	0	77
COc1ccc(C(=O)O/N=C2/C(=O)N(C)c3ccccc32)cc1[N+](=O)[O-]	.	.	0	.	.	.	.
CCOC(=O)C1=C(C)NC(=S)NC1c1ccc(OCc2ccccc2)cc1 (stereo not drawn)	.	.	6	.	.	.	.
Clc1ccc(OCc2nn3c(-c4ccco4)nnc3s2)c(Cl)c1	-1	+	40	-11	-47	-8	106
CSc1ccc(/C=C(/NC(=O)c2ccc(C)cc2)c2nc3ccccc3[nH]2)cc1	.	.	-20	.	.	.	.
COc1ccc2ccccc2c1-c1nnc2ccc(C(F)(F)F)cn12	.	.	3	.	.	.	.
Cc1cc(C)c2cc(CN(Cc3ccc4c(c3)OCO4)Cc3nnnn3Cc3ccco3)c(=O)[nH]c2c1	-5	i	10	-1	-30	3	.
Cc1csc(NC(=O)c2ccco2)n1	13	i	3	-20	22*	9	.
COc1cc(/C=N/NC(=S)Cc2ccccc2)cc(OC)c1OC	.	.	104*	.	.	.	.
COc1c(Br)cc(Br)cc1/C=N/NC(=O)COc1ccccc1[N+](=O)[O-]	.	.	12	.	.	.	.
Cc1ccc(-c2cc(C(=O)Nc3cc(C)ccc3C)[nH]n2)c(O)c1	1	i	2	4	-1	9	.
CCOc1cc(/C=C2\SC(N)=NC2=O)cc(Br)c1OS(=O)(=O)c1ccc(C)cc1	.	.	-9	.	.	.	.
COc1ccc(OC)c(NC(=O)c2cc(-c3ccc(C)cc3O)n[nH]2)c1	-1	+	13	0	0	6	137
CCn1c2ccccc2c2cc(C=Nc3ccccc3C(N)=O)ccc21	.	.	0	.	.	.	.

Screening results as filed in PubChem BioAssay.
